Compounds without any hit were thinned out: in the full panel of roughly 83,000, 20% have a hit.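 For each line, cells grew in 96-well plates with the test compound present at a single concentration for 48 hours.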 A number with no mark means an inactive call. The source made the active and inactive calls. Rule for the calls: active = growth percent below 10; inactive = the rest.
Columns and labels:
Assay in all cases: NCI-60 one-dose screen, 48 h (100 = growth as untreated, 0 = no growth, -100 = all killed)
Conditions in all cases: 10 µM unless noted
[1] = tested on: SK-MEL-2 melanoma
[2] = tested on: EKVX NSCLC
[3] = tested on: SN12C renal
[4] = tested on: UO-31 renal
[5] = tested on: TK-10 renal
[6] = tested on: ACHN renal
[7] = tested on: CAKI-1 renal
[8] = tested on: A498 renal
[9] = tested on: MOLT-4 leukemia
[10] = tested on: SR leukemia
[11] = tested on: RPMI-8226 leukemia
[12] = tested on: OVCAR-8 ovarian
[13] = tested on: OVCAR-5 ovarian
[14] = tested on: OVCAR-4 ovarian
[15] = tested on: SK-OV-3 ovarian
[16] = tested on: IGROV1 ovarian
[17] = tested on: OVCAR-3 ovarian
[18] = tested on: HS 578T breast
[19] = tested on: NCI/ADR-RES ovarian
[20] = tested on: CCRF-CEM leukemia

Cc1cc[c-]cc1.Fc1c[c-]c(-c2ccccn2)c(F)c1.[Pt+2].c1ccc(P(C[PH+](c2ccccc2)c2ccccc2)c2ccccc2)cc1
growth [1]: 4.88% (active) | growth [2]: 7.66% (active) | growth [3]: 6.18% (active) | growth [4]: 11.4% | growth [5]: 31.5% | growth [6]: -1.88% (active) | growth [7]: 0.998% (active) | growth [8]: 9.17% (active) | growth [9]: 10.7% | growth [10]: 16.8% | growth [11]: -4.4% (active) | growth [12]: 11% | growth [13]: 23.6% | growth [14]: -2.01% (active) | growth [15]: -3.95% (active) | growth [16]: 23.5% | growth [17]: 12.9% | growth [18]: 39.6% | growth [19]: 87.3%

O=C(N=c1oc2ccccc2cc1-c1cc2ccccc2[nH]1)c1ccc(Cl)cc1
growth [1]: 101% | growth [2]: 38.9% | growth [3]: 80.3% | growth [4]: 54.5% | growth [5]: 53.1% | growth [6]: 6.82% (active) | growth [7]: 56.2% | growth [8]: 69.6% | growth [20]: 24.7% | growth [11]: 38.5% | growth [12]: 50.5% | growth [13]: 89.3% | growth [14]: 57.7% | growth [15]: 57.3% | growth [16]: 29.7% | growth [17]: 50.5% | growth [18]: 63.3% | growth [19]: 38.6%

N=c1sc(Cc2ccc(Cl)cc2)cn1CC(=O)c1ccc(F)cc1
growth [1]: 97.1% | growth [2]: 70.5% | growth [3]: 87.5% | growth [4]: 57.6% | growth [5]: 66.9% | growth [6]: 47.2% | growth [7]: 44.6% | growth [8]: 91.1% | growth [9]: 71.3% | growth [10]: 87.4% | growth [11]: 74.1% | growth [12]: 80% | growth [13]: 71% | growth [14]: 69% | growth [15]: 107% | growth [16]: 78.2% | growth [17]: 92.6% | growth [18]: 96.9% | growth [19]: 73.9%

N#C/C(=C\c1ccc(Br)cc1)n1nnc2cc(F)c(F)cc21
growth [1]: 29.5% | growth [2]: 69.8% | growth [3]: 17% | growth [4]: 33.9% | growth [5]: 32.1% | growth [6]: 24% | growth [7]: 22.9% | growth [8]: 26.8% | growth [9]: 1.95% (active) | growth [10]: 6.06% (active) | growth [11]: 0% (active) | growth [12]: 8.14% (active) | growth [13]: 3.24% (active) | growth [14]: 29.8% | growth [15]: 62.5% | growth [16]: 6.79% (active) | growth [17]: 2.19% (active) | growth [18]: 56.1% | growth [19]: 1.66% (active)

Cc1ccc(C(=O)C2=C(O)C(=O)N(Cc3cccnc3)C2c2ccccc2F)o1 (stereo not given)
growth [1]: 92.1% | growth [2]: 97.7% | growth [3]: 95.7% | growth [4]: 93.3% | growth [5]: 104% | growth [6]: 98.5% | growth [7]: 105% | growth [8]: 95% | growth [9]: 90.3% | growth [10]: 97.3% | growth [11]: 105% | growth [12]: 92.6% | growth [13]: 101% | growth [14]: 106% | growth [15]: 94.5% | growth [16]: 68.2% | growth [17]: 97.4% | growth [18]: 102% | growth [19]: 98.9%

Cc1cc(C)c(-c2c(C)cc(C)cc2CBr)c(CBr)c1
growth [1]: 94.5% | growth [2]: 102% | growth [3]: 80.3% | growth [4]: 75.9% | growth [5]: 103% | growth [6]: 75% | growth [7]: 87.6% | growth [8]: 73.1% | growth [20]: 42% | growth [11]: 50.2% | growth [12]: 68.3% | growth [13]: 97.1% | growth [14]: 74.1% | growth [15]: 101% | growth [16]: 90.3% | growth [17]: 90.9% | growth [18]: 86.6% | growth [19]: 72.2%

COc1ccc(C2=Nc3c(N)ncnc3NC(c3ccc4c(c3)OCO4)C2)cc1 (stereo not given)
growth [1]: 57.6% | growth [2]: 82.1% | growth [3]: 102% | growth [4]: 79.4% | growth [5]: 107% | growth [6]: 83.6% | growth [7]: 90% | growth [8]: 97.5% | growth [9]: 105% | growth [10]: 96.5% | growth [11]: 61.5% | growth [12]: 103% | growth [13]: 72.9% | growth [14]: 95% | growth [15]: 97.5% | growth [16]: 37% | growth [17]: 100% | growth [18]: 87.7% | growth [19]: 75.7%

COc1ccc2nc(NNC(=O)c3cnccn3)c3cccn3c2c1
growth [1]: 46.1% | growth [2]: 2.79% (active) | growth [3]: 8.52% (active) | growth [4]: -17% (active) | growth [5]: 30.7% | growth [6]: -22.8% (active) | growth [7]: 4.46% (active) | growth [8]: -11.5% (active) | growth [20]: 1.48% (active) | growth [11]: 0.953% (active) | growth [13]: 4.68% (active) | growth [14]: -7.44% (active) | growth [15]: -1.5% (active) | growth [16]: -35% (active) | growth [17]: 1.47% (active) | growth [18]: 43.8% | growth [19]: -13.4% (active)

CC1(c2ccccc2)NC(=O)N(NC(=O)CSc2nc(-c3cccs3)nc3ccccc23)C1=O (stereo not given)
growth [1]: 89.8% | growth [2]: 93% | growth [3]: 100% | growth [4]: -6.98% (active) | growth [5]: 113% | growth [6]: 91.5% | growth [7]: 72.3% | growth [8]: 71.4% | growth [9]: 73.5% | growth [10]: 67% | growth [11]: 72.9% | growth [12]: 82.4% | growth [13]: 76.7% | growth [14]: 106% | growth [15]: 124% | growth [16]: 88.6% | growth [17]: 95.9% | growth [18]: 101% | growth [19]: 87.9%

CC1O[C@@H](OC2[C@H](OC(=O)/C=C/c3ccc(O)c(O)c3)C(COC3O[C@H](C)C(O)C(O)[C@@H]3O)O[C@@H](OCCc3ccc(O)c(O)c3)[C@H]2O)[C@@H](O)C(O)[C@H]1O (stereo not given in full)
growth [1]: 99.6% | growth [2]: 91.2% | growth [3]: 106% | growth [4]: 89.9% | growth [5]: 100% | growth [6]: 103% | growth [7]: 97.3% | growth [8]: 107% | growth [9]: 99.1% | growth [10]: 105% | growth [11]: 104% | growth [12]: 106% | growth [13]: 105% | growth [14]: 104% | growth [15]: 90.3% | growth [16]: 102% | growth [17]: 108% | growth [18]: 108% | growth [19]: 116%

O=Cc1c[nH]c2ccc(-c3csc4ccccc34)cc12
growth [1]: 110% | growth [2]: 55.9% | growth [3]: 75.2% | growth [4]: 42.9% | growth [5]: 60.6% | growth [6]: 63.7% | growth [7]: 39.7% | growth [8]: 43.5% | growth [9]: 15.7% | growth [10]: 6.86% (active) | growth [11]: 27.8% | growth [12]: 27.6% | growth [13]: 86.3% | growth [14]: 94.2% | growth [15]: 49.4% | growth [16]: 20.5% | growth [17]: 23.8% | growth [18]: 40.4% | growth [19]: 12.3%

O=C(N/N=C/c1ccncc1)c1ccc(C(F)(F)F)nc1Nc1cccc(C(F)(F)F)c1
growth [1]: -10.9% (active) | growth [2]: 18.4% | growth [3]: 37.7% | growth [4]: 8.19% (active) | growth [5]: 16.8% | growth [6]: 17.1% | growth [7]: 6.02% (active) | growth [8]: 35.3% | growth [9]: 6.05% (active) | growth [10]: 2.02% (active) | growth [11]: -64.1% (active) | growth [12]: -4.88% (active) | growth [13]: 24.7% | growth [14]: -0.699% (active) | growth [15]: 32.1% | growth [16]: -35.9% (active) | growth [17]: 1.03% (active) | growth [18]: 44.4% | growth [19]: -10.7% (active)

COc1ccc(-c2nc(SC(C)C)nc(NNC(N)=S)c2C#N)cc1
growth [1]: 48.7% | growth [2]: 65.7% | growth [3]: 55.1% | growth [4]: 64.3% | growth [5]: 72.9% | growth [6]: 72.1% | growth [7]: 42.3% | growth [8]: 50.2% | growth [9]: 32.1% | growth [10]: 24.4% | growth [11]: 32.7% | growth [12]: 71.2% | growth [13]: 66% | growth [14]: 86.3% | growth [15]: 73% | growth [16]: 52.6% | growth [17]: 18.2% | growth [18]: 54.9% | growth [19]: 19.6%

CN(Cc1cnc2nc(N)nc(N)c2n1)c1ccc(C(=O)N[C@@H](CCc2nn[nH]n2)c2nn[nH]n2)cc1
growth [1]: 75.3% | growth [2]: 85.7% | growth [3]: 36% | growth [4]: 43.1% | growth [5]: 56.4% | growth [6]: 33.6% | growth [7]: 29.3% | growth [8]: 97.2% | growth [9]: 28.2% | growth [10]: 29.2% | growth [11]: 44.1% | growth [12]: 32.8% | growth [13]: 56.1% | growth [14]: 91% | growth [15]: 82.8% | growth [16]: 45.6% | growth [17]: 53% | growth [18]: 76.2% | growth [19]: 40.4%

COC(=O)[C@H](CSC)N(C)C(=O)[C@@H]1CSSC[C@@H](NC(=O)c2nc3ccccc3cc2O)C(=O)NCC(=O)N1C
growth [1]: 61.3% | growth [2]: 82.8% | growth [3]: 66.5% | growth [4]: 71.9% | growth [5]: 88.4% | growth [6]: 88% | growth [7]: 104% | growth [8]: 102% | growth [9]: 23.8% | growth [10]: 28.6% | growth [11]: 85.2% | growth [12]: 90.2% | growth [13]: 128% | growth [14]: 103% | growth [15]: 91.6% | growth [16]: 95.8% | growth [17]: 58.2% | growth [18]: 90.9% | growth [19]: 104%

O=c1cc(C2NNC(=S)N2)c2ccc3ccccc3c2o1 (stereo not given)
growth [1]: 106% | growth [2]: 64.5% | growth [3]: 100% | growth [4]: 70.6% | growth [5]: 126% | growth [6]: 94.7% | growth [7]: 85.1% | growth [8]: 88.1% | growth [9]: 102% | growth [10]: 97.8% | growth [11]: 74.8% | growth [12]: 97.4% | growth [13]: 109% | growth [14]: 101% | growth [15]: 97.2% | growth [16]: 76.8% | growth [17]: 106% | growth [18]: 71% | growth [19]: 101%
